Assay results from PubChem BioAssay (EPA / NIEHS).
Where “and” joins values, the source holds several entries; their conditions need not be identical. Equal values may be shown once. Results filed as inconclusive are left out. A structure can be active in one record and inactive in another. Calls of active or inactive are those of the source. The calls were made as follows: active = hit-call score of the fitted dose curve at least 0.9, where 1 is the maximum; inconclusive = response in the unintended direction; inactive = score below 0.9.

Key:
[1] = biological target: chicken Estrogen Receptor (ERa), ESR1 (gene 396099) (UniProt P06212); assay: ATG_chERa_XSP2: Attagene TRANS-FACTORIAL Multi-Species (XSP2) HepG2 Assay for chicken Estrogen Receptor (ERa) (AID 2283817);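 also: actives raise reporter signal above DMSO so AC50 reflects ER activation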
Summary of the method: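 Transiently transfected HepG2 cells expressing chimeric chicken ERa-GAL4 reporter units, dosed 24 h with 3 nM 6-alpha-fluorotestosterone and 1.5 nM norgestrel present. Reporter mRNA measured by RT-PCR and capillary electrophoresis; gain-of-signal fitted relative to DMSO.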

[2] = tested on: zebrafish Estrogen Receptor (ER2a), gene 317734; assay: ATG_zfER2a_XSP2: Attagene TRANS-FACTORIAL Multi-Species (XSP2) HepG2 Assay for zebrafish Estrogen Receptor (ER2a) (AID 2283818);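 also: hits raise reporter mRNA so AC50 reflects activation of zebrafish ER2a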
Summary of the method: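 HepG2 cells transiently transfected with GAL4-UAS reporter units and chimeric zebrafish ER2a-Gal4, exposed 24 h; medium contains 3 nM 6-alpha-fluorotestosterone and 1.5 nM norgestrel. Reporter mRNA quantified by RT-PCR, HpaI digestion, capillary electrophoresis; gain versus DMSO.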

[3] = tested on: chicken Androgen Receptor (AR), gene 422165; assay: ATG_chAR_XSP2: Attagene TRANS-FACTORIAL Multi-Species (XSP2) HepG2 Assay for chicken Androgen Receptor (AR) (AID 2283819);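 also: hits raise reporter mRNA above DMSO so potency is for activation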
Summary of the method: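 HepG2 cells transiently transfected with chicken AR–GAL4 chimeric reporter constructs, stimulated with 3 nM 6-alpha-fluorotestosterone plus 1.5 nM norgestrel, dosed 24 h. Reporter mRNA quantified by RT-PCR and capillary electrophoresis; gain of signal fitted versus DMSO.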

[4] = ATG_M_19_XSP2: Attagene TRANS-FACTORIAL Multi-Species (XSP2) HepG2 Assay for M32 Transcription Factor (Internal Marker) (AID 2283822)
Summary of the method: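 Internal background marker in a multi-species nuclear receptor TRANS panel: transfected HepG2 cells exposed 24 h, with 3 nM 6-alpha-fluorotestosterone and 1.5 nM norgestrel present. Readout is RT-PCR of reporter transcripts resolved by capillary electrophoresis, gain-of-signal versus DMSO.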

[5] = tested on: zebrafish Estrogen Receptor (ER2b), gene 317733; assay: ATG_zfER2b_XSP2: Attagene TRANS-FACTORIAL Multi-Species (XSP2) HepG2 Assay for zebrafish Estrogen Receptor (ER2b) (AID 2283823);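 also: fitted upward as reporter gain over DMSO so potency reflects activation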
Summary of the method: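 HepG2 human liver cells transiently transfected with multiplexed GAL4-UAS reporter units expressing chimeric NR-Gal4 proteins; compounds dosed for 24 h. Reporter mRNA quantified by RT-PCR, 6-FAM labelling and capillary electrophoresis; gain-of-signal fitted against DMSO baseline.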

[6] = tested on: frog Androgen Receptor (AR), gene 399456; assay: ATG_frAR_XSP2: Attagene TRANS-FACTORIAL Multi-Species (XSP2) HepG2 Assay for frog Androgen Receptor (AR) (AID 2283824);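 also: actives raise reporter signal above DMSO so AC50 reflects agonist-like induction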
Summary of the method: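 HepG2 cells transiently transfected with GAL4-UAS reporter units and frog (Xenopus laevis) AR-Gal4 chimera; reporter mRNA measured 24 h after dosing by RT-PCR and capillary electrophoresis. Gain of signal fitted relative to DMSO baseline.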

[7] = ATG_M_32_XSP2: Attagene TRANS-FACTORIAL Multi-Species (XSP2) HepG2 Assay for M19 Transcription Factor (Internal Marker) (AID 2283826)
Summary of the method: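 Read-out: reporter mRNA quantified by RT-PCR, FAM labeling, HpaI digestion and capillary electrophoresis, 24 h after dosing transfected HepG2 cells. Medium carried 3 nM 6-alpha-fluorotestosterone plus 1.5 nM norgestrel; gain of signal fitted against DMSO.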

[8] = tested on: frog Estrogen Receptor (ER2), gene 100174814; assay: ATG_frER2_XSP2: Attagene TRANS-FACTORIAL Multi-Species (XSP2) HepG2 Assay for frog Estrogen Receptor (ER2) (AID 2283828)
Summary of the method: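 HepG2 cells transiently transfected with multiplexed GAL4-UAS reporter units expressing chimeric frog ER2–Gal4 protein; reporter mRNA measured 24 h after chemical dosing by RT-PCR, fluorescent labeling and capillary electrophoresis. Gain-of-signal fitted relative to DMSO baseline.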

[9] = biological target: zebrafish Estrogen Receptor (ER1), esr1 (gene 259252) (UniProt P57717); assay: ATG_zfER1_XSP2: Attagene TRANS-FACTORIAL Multi-Species (XSP2) HepG2 Assay for zebrafish Estrogen Receptor (ER1) (AID 2283816)
Summary of the method: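 HepG2 cells transiently transfected with a GAL4-UAS reporter and a chimeric zebrafish ER1-Gal4 construct, dosed 24 h. Reporter mRNA quantified by RT-PCR, labelling, HpaI digestion and capillary electrophoresis, relative to DMSO.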

[10] = biological target: Estrogen receptor (Homo sapiens) (UniProt P03372); assay: ATG_hERa_XSP2: Attagene TRANS-FACTORIAL Multi-Species (XSP2) HepG2 Assay for human Estrogen Receptor (ERa) (AID 2283827)
Experimental: ATG_XSP2_multi-species_TRANS is a cell-based, multiplexed assay created by modifying the existing Attagene TRANS-FACTORIAL system to include a panel of nuclear receptors from some or all the following species: human (Homo sapiens), mouse (Mus musculus), frog (Xenopus laevis), zebrafish (Danio rerio), chicken (Gallus gallus), and turtle (Chrysemys picta). The ECOTOX-FACTORIAL format uses HepG2, a human liver cell line, with measurements taken at 24 hours after chemical dosing in a 24-well plate. Xsp2 included 3 nM 6-alpha-fluorotestosterone and 1.5 nM norgestrel to stimulate the androgen receptor.ATG_hERa_XSP2 is one of 29 assay components measured or calculated from the ATG_XSP2_multi-species_TRANS assay. It is designed to make measurements of mRNA induction, a form of inducible reporter, as detected with fluorescence intensity signals by Reverse transcription polymerase chain reaction (RT-PCR) and Capillary electrophoresis technology.The assay endpoint ATG_hERa_XSP2 was analyzed in the positive analysis fitting direction relative to DMSO as the negative control and baseline of activity. Using a type of inducible reporter, measures of mRNA for gain-of-signal activity can be used to understand the reporter gene at the transcription factor-level as they relate to the gene ER. Furthermore, this assay endpoint can be referred to as a primary readout, because this assay has produced multiple assay endpoints where this one serves a reporter gene function. To generalize the intended target to other relatable targets, this assay endpoint is annotated to the nuclear receptor intended target family, where the subfamily is steroidal.
Human liver HepG2 cells are transiently transfected with multiple reporter transcription units (MRTUs) in 6-well plates using FuGene 6 reagent (Roche; 3 ml FuGene/1 mg DNA). The MRTU constructs are regulated by a cis-regulating element (promoter). […] A major difference between the CIS and TRANS system is that in CIS activities of endogenous TFs are measured, whereas the TRANS assay evaluates changes in activities of exogenous, chimeric NR-Gal4 proteins. […] At the end of 24 hour incubation, total RNA was isolated using TriZol reagent (Invitrogen). The isolated RNA is then reverse-transcribed using oligo(dT) primer and Mo-MLV reverse transcriptase (Invitrogen) with DNAse I (Ambion) treatment for 30 min. The one-tenth of the produced cDNA was amplified by PCR using Taq DNA polymerase (Invitrogen) and two reporter sequence-specific primers. The PCR products were fluorescently labeled by primer extension with 6-arboxyfluorescein (6-FAM) 5'-labeled reporter sequence-specific primer (2 min at 95 C, 20 s at 68 C and 10 min at 72 C) and these products were digested with 5U of HpaI (New England Biolabs) for 2h at 37 C. The fragments were purified using Qiaquick PCR columns (Qiagen), analyzed on an ABI 3130xL genetic analyzer (Applied Biosystems) with peak positions identified by using a set of X-rhodamine (ROX)-labeled MapMarker1000 molecular weight standards (BioVentures). The raw capillary electrophoresis data was processed using Attagraph software (Attagene).

Measured: AC50

zebrafish Estrogen Receptor (ER1), esr1 (gene 259252), sequence (P57717 whole entry, looked up, the tested form may be a part): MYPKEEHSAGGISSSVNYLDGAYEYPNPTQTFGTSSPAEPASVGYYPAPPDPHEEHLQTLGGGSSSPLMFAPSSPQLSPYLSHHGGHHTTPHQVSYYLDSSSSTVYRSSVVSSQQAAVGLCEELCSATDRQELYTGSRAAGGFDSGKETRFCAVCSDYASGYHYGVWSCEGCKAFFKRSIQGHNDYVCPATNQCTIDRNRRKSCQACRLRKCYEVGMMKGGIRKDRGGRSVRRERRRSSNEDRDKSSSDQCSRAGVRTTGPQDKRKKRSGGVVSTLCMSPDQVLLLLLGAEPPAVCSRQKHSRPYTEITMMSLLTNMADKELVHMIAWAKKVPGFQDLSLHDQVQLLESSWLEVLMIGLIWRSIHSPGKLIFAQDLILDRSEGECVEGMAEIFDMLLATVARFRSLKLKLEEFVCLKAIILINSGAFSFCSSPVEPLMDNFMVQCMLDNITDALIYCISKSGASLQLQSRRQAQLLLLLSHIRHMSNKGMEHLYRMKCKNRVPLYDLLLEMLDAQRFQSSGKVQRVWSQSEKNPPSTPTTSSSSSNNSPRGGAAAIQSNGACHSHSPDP
Estrogen receptor (Homo sapiens), sequence (P03372 whole entry, looked up): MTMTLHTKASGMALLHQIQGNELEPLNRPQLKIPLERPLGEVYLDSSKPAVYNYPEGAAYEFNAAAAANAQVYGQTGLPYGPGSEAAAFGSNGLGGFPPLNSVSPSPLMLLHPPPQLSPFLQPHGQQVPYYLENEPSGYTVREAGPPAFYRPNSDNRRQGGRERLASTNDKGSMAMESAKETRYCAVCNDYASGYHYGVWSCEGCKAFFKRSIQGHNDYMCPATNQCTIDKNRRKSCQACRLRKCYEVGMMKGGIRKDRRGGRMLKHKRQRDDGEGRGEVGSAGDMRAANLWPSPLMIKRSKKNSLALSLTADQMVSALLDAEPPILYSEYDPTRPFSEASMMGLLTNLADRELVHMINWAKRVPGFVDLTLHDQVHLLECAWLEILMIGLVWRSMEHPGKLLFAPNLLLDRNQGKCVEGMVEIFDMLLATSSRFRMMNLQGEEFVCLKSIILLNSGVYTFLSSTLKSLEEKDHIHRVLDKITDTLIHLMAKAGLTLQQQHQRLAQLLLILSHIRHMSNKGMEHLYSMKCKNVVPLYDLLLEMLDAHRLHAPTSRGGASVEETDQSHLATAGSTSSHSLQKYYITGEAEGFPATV
chicken Estrogen Receptor (ERa), ESR1 (gene 396099), sequence (P06212 whole entry, looked up, the tested form may be a part): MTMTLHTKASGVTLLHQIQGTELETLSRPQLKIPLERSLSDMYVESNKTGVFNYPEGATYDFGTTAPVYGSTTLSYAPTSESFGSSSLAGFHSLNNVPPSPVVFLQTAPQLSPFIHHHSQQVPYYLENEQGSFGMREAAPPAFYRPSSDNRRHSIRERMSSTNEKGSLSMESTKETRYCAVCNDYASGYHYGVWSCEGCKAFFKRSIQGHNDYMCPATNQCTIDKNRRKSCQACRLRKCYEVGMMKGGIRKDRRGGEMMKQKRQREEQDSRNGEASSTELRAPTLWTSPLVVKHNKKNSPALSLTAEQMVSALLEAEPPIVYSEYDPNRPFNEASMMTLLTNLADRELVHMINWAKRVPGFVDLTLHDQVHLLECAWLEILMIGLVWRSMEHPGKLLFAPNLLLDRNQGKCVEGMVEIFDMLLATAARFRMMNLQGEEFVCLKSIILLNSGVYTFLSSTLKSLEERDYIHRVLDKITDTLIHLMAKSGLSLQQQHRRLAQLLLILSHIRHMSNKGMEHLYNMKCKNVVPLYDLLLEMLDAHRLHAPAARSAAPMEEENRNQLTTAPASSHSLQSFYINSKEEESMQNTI

O=C(O)C(F)(F)C(F)(F)C(F)(F)C(F)(F)C(F)(F)C(F)(F)C(F)(F)F
inactive: [3] | [4] | [6] | [7]
active: [1] 37.9 µM | [2] 100 µM | [5] 124 µM | [8] 64.1 µM

COP(=S)(OC)Oc1ccc(SC)c(C)c1
active: [1] 27.5 µM | [2] 27.8 µM | [5] 59 µM | [10] 8.43 µM | [8] 26.8 µM
inactive: [9]

Oc1cc(Cl)ccc1Oc1ccc(Cl)cc1Cl
inactive: [7] | [8]
active: [1] 7.48 µM | [2] 14.1 µM | [5] 16.1 µM

CCCN(CCOc1c(Cl)cc(Cl)cc1Cl)C(=O)n1ccnc1
inactive: [9] | [1] | [2] | [5] | [7] | [8]

O=S1OCC2C(CO1)C1(Cl)C(Cl)=C(Cl)C2(Cl)C1(Cl)Cl (stereo not drawn)
active: [5] 10 µM | [10] 1.04 µM
inactive: [9] | [1] | [8]

CC(C)(C)C(O)/C(=C\c1ccc(Cl)cc1Cl)n1cncn1 (stereo not drawn)
active: [1] 16 µM | [5] 44 µM and 14.4 µM | [10] 13.2 µM and 17 µM | [8] 23.1 µM and 8.13 µM
inactive: [9] | [1] | [2] | [7]
